Measurements as given in PMC11995724, “Antibiotic target discovery by integrated phenotypic and activity-based profiling of electrophilic fragments” (Cell chemical biology, 2025).
Among all 3,200 compounds or so, about 110 (3.4%) showed an effect of 50% or more. The full list was thinned out, with strong results kept by preference.

What follows are compounds tested on T1, V. cholerae SAD30. Conditions: relative growth, OD600, LB; 25 µM; inhibitor.
T1 construct: SAD30
Design: species or system S. aureus MSSA476 (TSB) or V. cholerae SAD30 (LB); 384-well bacterial growth screen at 25 uM, OD600 relative to DMSO control

Compound	% of control remaining
Cc1cc(C(=O)O)ccc1N1C(=O)C=CC1=O [10-G22, 4-(2,5-dioxo-2,5-dihydro-1H-pyrrol-1-yl)-3-methylbenzoic acid]	102.864%
CC(Cl)C(=O)N1CCN(C(=O)C(F)(F)F)C2(CCCCC2)C1 (stereo not shown) [7-K06, 2-chloro-1-[1-(2,2,2-trifluoroacetyl)-1,4-diazaspiro[5.5]undecan-4-yl]propan-1-one]	75.3345%
C=CC(=O)Nc1cccc(-c2cn(C)nn2)c1 [1-K14, N-[3-(1-methyl-1H-1,2,3-triazol-4-yl)phenyl]prop-2-enamide]	83.4081%
Cn1cc(C(=O)CCl)nn1 [10-M19, 2-chloro-1-(1-methyl-1H-1,2,3-triazol-4-yl)ethan-1-one]	0%
CN(CC(=O)Nc1cccc(Cl)c1)C(=O)CCl [5-F18, 2-chloro-N-{[(3-chlorophenyl)carbamoyl]methyl}-N-methylacetamide]	84.0601%
C=CC(=O)NCc1cscn1 [1-I07, N-[(1,3-thiazol-4-yl)methyl]prop-2-enamide]	90.1345%
Cc1nn(CCC(=O)N2CCSSCC2)c(C)c1[N+](=O)[O-] [10-J05, 3-(3,5-dimethyl-4-nitro-1H-pyrazol-1-yl)-1-(1,2,5-dithiazepan-5-yl)propan-1-one]	92.1099%
Cc1ccc([N+](=O)[O-])cc1N1C(=O)C=CC1=O [10-O14, 1-(2-methyl-5-nitrophenyl)-2,5-dihydro-1H-pyrrole-2,5-dione]	26.6511%
C[C@H](NC(=O)CCl)C(=O)N1CCCCC1 [7-L14, 2-chloro-N-[(2S)-1-oxo-1-(piperidin-1-yl)propan-2-yl]acetamide]	80.489%
O=C1C=CC(=O)N1c1ccccc1Sc1ccccc1 [10-K12, 1-[2-(phenylsulfanyl)phenyl]-2,5-dihydro-1H-pyrrole-2,5-dione]	28.0538%
COc1ccc(C(=O)CCl)c(OC)c1 [10-G18, 2-chloro-1-(2,4-dimethoxyphenyl)ethan-1-one]	111.748%
Cc1ccc(NC(=O)C(C)Cl)cc1S(=O)(=O)N1CCOCC1 (stereo not shown) [5-D22, 2-chloro-N-[4-methyl-3-(morpholine-4-sulfonyl)phenyl]propanamide]	107.429%
CN(c1ccccc1)S(=O)(=O)c1cccc(NC(=O)CCl)c1 [4-H04, 2-chloro-N-{3-[methyl(phenyl)sulfamoyl]phenyl}acetamide]	111.106%
N#CC(=Cc1cccc(-c2ccncc2)c1)C(=O)NCc1ccco1 [9-B06, 2-cyano-N-[(furan-2-yl)methyl]-3-[3-(pyridin-4-yl)phenyl]prop-2-enamide]	87.4915%
COc1ccc(N2C(=O)C=CC2=O)c([N+](=O)[O-])c1 [10-L11, 1-(4-methoxy-2-nitrophenyl)-2,5-dihydro-1H-pyrrole-2,5-dione]	30.3916%
O=C1C=CC(=O)N1c1ccccc1Sc1ccc(Cl)cc1 [10-A03, 1-{2-[(4-chlorophenyl)sulfanyl]phenyl}-2,5-dihydro-1H-pyrrole-2,5-dione]	28.6772%

Compound	% of control remaining
Cc1cc(C(=O)CCl)c(C)n1CCc1ccc(F)cc1 [10-G14, 2-chloro-1-{1-[2-(4-fluorophenyl)ethyl]-2,5-dimethyl-1H-pyrrol-3-yl}ethan-1-one]	97.7206%
C=CC(=O)N1CCC(C(=O)Oc2ccc(NC(C)=O)cc2)CC1 [3-M16, 4-acetamidophenyl 1-(prop-2-enoyl)piperidine-4-carboxylate]	96.1478%
CC(Cl)C(=O)Nc1cc(C(F)(F)F)ccc1Cl (stereo not drawn) [4-N15, 2-chloro-N-[2-chloro-5-(trifluoromethyl)phenyl]propanamide]	99.8922%
O=C(CCl)NC1CCCc2nc(-c3ccccc3)sc21 (stereo not shown) [7-B04, 2-chloro-N-(2-phenyl-4,5,6,7-tetrahydro-1,3-benzothiazol-7-yl)acetamide]	86.833%
O=C(CCl)NCCc1c(F)cccc1F [5-F20, 2-chloro-N-[2-(2,6-difluorophenyl)ethyl]acetamide]	99.5272%
C=CC(=O)NC(CO)c1ccnn1C (stereo not drawn) [2-D17, N-[2-hydroxy-1-(1-methyl-1H-pyrazol-5-yl)ethyl]prop-2-enamide]	92.203%
N#CC(=Cc1ccc([N+](=O)[O-])cc1)C(=O)Nc1ccc(Cl)cc1 [8-O11, N-(4-chlorophenyl)-2-cyano-3-(4-nitrophenyl)prop-2-enamide]	68.7288%
Cc1n[nH]c(C)c1C=C(C#N)C(=O)Nc1ccc(SC(F)F)cc1 [8-E08, 2-cyano-N-{4-[(difluoromethyl)sulfanyl]phenyl}-3-(3,5-dimethyl-1H-pyrazol-4-yl)prop-2-enamide]	75.2549%
CC(Cl)C(=O)N1CCn2c(C#N)ccc2C1C (stereo not drawn) [6-F22, 2-(2-chloropropanoyl)-1-methyl-1H,2H,3H,4H-pyrrolo[1,2-a]pyrazine-6-carbonitrile]	96.0091%
Cn1ccc(C(=O)CCl)c1 [10-D08, 2-chloro-1-(1-methyl-1H-pyrrol-3-yl)ethan-1-one]	103.176%
COc1cccc(NC(=O)C(C#N)=Cc2ccc(O)cc2)c1 [8-O17, 2-cyano-3-(4-hydroxyphenyl)-N-(3-methoxyphenyl)prop-2-enamide]	71.584%
O=C(CCl)c1ccc(F)c(F)c1 [10-L13, 2-chloro-1-(3,4-difluorophenyl)ethan-1-one]	4.208%
Cn1nc(C(F)(F)F)cc1CN(C(=O)CCl)C1CCCC1 [5-C16, 2-chloro-N-cyclopentyl-N-{[1-methyl-3-(trifluoromethyl)-1H-pyrazol-5-yl]methyl}acetamide]	89.1037%
CC(C)NC(=O)C(C#N)=Cc1ccc(C(F)(F)F)cc1 [8-L13, 2-cyano-N-(propan-2-yl)-3-[4-(trifluoromethyl)phenyl]prop-2-enamide]	68.3209%
CC(=O)Nc1ccc(C(=O)CCl)cc1 [10-O12, N-[4-(2-chloroacetyl)phenyl]acetamide]	74.4983%
